Laboratory results from the supplement of paper PMC11417369.
± gives the standard deviation of the averaged measurements. Over roughly 25,000 sequences, “ln(normalized median fluorescence intensity)” has its median near 7.9; the highest 2% begin near 11. The sample holds the highest values, similar sequences and a random draw of the others, so the mix is not that of the screen.

test system: PfAP2-I AP2 domain 3 (GST-tagged); assay: gcPBM binding intensity (ln(normalized median fluorescence intensity)); higher = stronger DNA binding
Procedure, shortened: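 Probes on an Agilent 4 × 180k array were primer-extended, double-stranded and 36 bp long, taken from intergenic genomic regions, with negative controls added. GST-tagged P. falciparum DNA-binding domains from E. coli, about 25 μg on average, were applied to the array for 1 h in 1× PBS containing 1% milk, 0.2 mg/ml BSA, 0.5% salmon testes DNA and 0.03% Triton X-100. Binding intensity, obtained after Alexa488 anti-GST antibody detection and a 488 nm scan, is the highest Masliner-normalised natural-log median intensity across replicate spots of either probe orientation.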

Row | Sequence | gcPBM binding intensity (ln)
1 | AAGATATCTAAGGAAATTAAACTACCAAAATATATA [TGCATGCA_negctrl_site338] | 7.39 ± 0.59
2 | TTTATTTATGTGTGGGTGCATATACGTATGATGTAT | 11 ± 0.72
3 | GAAATAAAAAGAAATGCATGTAATTTTTTTTTTTTT [TGCATGCA_site928] | 7.61 ± 0.83
4 | AAAAAAAAAAGACACACACACACATACACATACATA [CACACA_site7362] | 7.96 ± 0.29
5 | ATAATAAAAATAAGAGAATAAAAATGCAATTTAATG [CACACA_negctrl_site878] | 7.95 ± 0.47
6 | GTGCTAAAAGTATATGCACACACATATATATGCACA [CACACA_site8472] | 10.9 ± 0.55
7 | ATGTTAATAACTTGTGGTACTGTTATAATTTAGTAA [XGTACX_site2114] | 7.71 ± 0.42
8 | TTATATGCATAAAAACGTACAAAAATGTATTCATGT [XGTACX_site2215] | 8.06 ± 0.52
9 | GATAAAATCACTGGTGCATGTAGATATATAATATTA [TGCATGCA_site589] | 9.12 ± 0.085
10 | ATATATATATATATATGTACTAATTAATATTTCGAG [XGTACX_site580] | 9.45 ± 0.49
11 | AATATACATAACAAGGTGCAAAAAATATTGTTCATA [GTGCAC_site9499] | 10.4 ± 0.26
12 | ATACATATATGTGTGTGTACATAAATGTATATATTT [XGTACX_site6242] | 7.93 ± 0.38
13 | ATATATATATAAAGTTGTACATTTTTTATTTTTTCA [XGTACX_site7847] | 9.09 ± 0.16
14 | TTTTATTTCTTTGCACCATTTTAAATACAAACAAAT [CACACA_negctrl_site1553] | 11.1 ± 0.79
15 | AGTGCATAATATTTATGTACGTATCACATATATTTT [XGTACX_site5166] | 11.3 ± 0.83
16 | AACCCTTTTGATTTTTCTTTTTTTTTTTTTTTAAAT [CACACA_negctrl_site1667] | 7.5 ± 0.69
17 | TATTTTATATAAAGGTGTACTTATACAAAAATATAT [XGTACX_site7435] | 8.14 ± 0.28
18 | CAAATATACATATGTAGTACATGTTGTAGATAATTT [XGTACX_site2790] | 8.01 ± 0.5
19 | TATTATGACTTAAGTTGTACTGTTGAAAGAAGAAAA [XGTACX_site2985] | 7.88 ± 0.53
20 | ATAAAGAATATAAATACACACTTAAATATATATTAT [CACACA_site6071] | 7.64 ± 0.44
21 | ACAAGACAGATATATACACACATACATACATACATA [CACACA_site7472] | 8.12 ± 0.64
22 | TTTTCATTTGTGACAGTGCAAAATGTTATATTAAAA [GTGCAC_site9647] | 9.99 ± 0.3
23 | ATTATATACATATATGCACACAAAAAAATATATATT [CACACA_site8508] | 9.04 ± 0.12

Row | Sequence | gcPBM binding intensity (ln)
24 | ATTCACAAATATATGGTGCATAATATATATATATAT [GTGCAC_site9674] | 11.31 ± 0.078
25 | ATATATTATAGAGGTGTGCACTACATACATTATAAT [GTGCAC_site9991] | 10.9 ± 0.4
26 | TTAAAATAAAGAAAATGTACATAAATAAAAATAAAG [XGTACX_site2280] | 8.35 ± 0.45
27 | TAAATTAAAAAACATAAACTATTGGAAACGCATTGA [CACACA_negctrl_site935] | 7.57 ± 0.64
28 | AATAATACATCCTTAGTGCAGAAATAAAAATTAAGC [GTGCAC_site9955] | 9.76 ± 0.24
29 | AAATATTATAGCACCACACACTTATTTTATTTATAT [CACACA_site7133] | 10.8 ± 0.55
30 | TATTTTTTTTTTATATGTACATAATTTCAAATAAAT [XGTACX_site7747] | 7.97 ± 0.41
31 | TATTAAAGCACCCATGCACACACACTAAGGAAAAGA [CACACA_site7961] | 11.6 ± 0.71
32 | TTCAATAGTAAGTATACACACATATATATATATAAA [CACACA_site2687] | 7.82 ± 0.47
33 | ATATATATAATATGATGTACTATTTTGATAAAAAAT [XGTACX_site3975] | 8.23 ± 0.54
34 | AATATTATAAATGATACACACTTAAAATACACGCAC [CACACA_site7305] | 8.71 ± 0.22
35 | TATGAATGTATATGTTGTACATATAAATATTTATAT [XGTACX_site1146] | 7.72 ± 0.34
36 | AATAGTAAAAATCACTGTACGTTTATTTTTAAAATG [XGTACX_site1035] | 7.79 ± 0.28
37 | ATTGCCATTGTTAATGCATGTAACAATTCAGCTCAT [TGCATGCA_site56] | 8 ± 0.83
38 | TAATTTCTTAGGTATTGTACAAATATTATATGATAT [XGTACX_site256] | 7.55 ± 0.59
39 | AAAGCACCCAGGCACACACACAAAGGAAAAGAAAAA [CACACA_site232] | 7.95 ± 0.49
40 | CAACCTTTTTTGTTGGTGCATAATTTTTTTTTCTTT | 10.9 ± 0.52
41 | AAGTTATATTTGTGTACACATAATTTTATACTAATA [CACACA_site5553] | 8.82 ± 0.33
42 | TATATACTCATGCGCACACACAAGTGGGAAATTTGG [CACACA_site5056] | 8.35 ± 0.6
43 | CTTAAATTAATTTGGGTGCATATATTTGTACACATT [GTGCAC_site9948] | 10.8 ± 0.53
44 | TTAAAATAGATATTAGTGCAAAAAAAAAAAAATAAA | 10.7 ± 0.23
45 | TGTAAAATATAAAAAGTGCATTTCTTTTAATATGAT | 9.96 ± 0.19
